# Bfl-1 Bim block – human Bim-Bfl-1 interaction inhibition. Bead-based flow cytometry, Bim-Bfl-1 binding inhibition. inhibition, % at 10 µM. 190,000 tested, 0.12% active;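 also: 0% = wells without compound plus tracer and 100% = blocker peptide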
# Bcl-W Bim block – disrupts Bim peptide binding to human Bcl-W. Q92843. bead-based flow cytometry. inhibition, % at 10 µM. 190,000 tested, 0.02% active;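 also: 0% = bound tracer without compound and 100% = peptide blocker; higher means less fluorescent Bim peptide bound to Bcl-W beads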
# Target sequence (Q92843 whole entry, looked up): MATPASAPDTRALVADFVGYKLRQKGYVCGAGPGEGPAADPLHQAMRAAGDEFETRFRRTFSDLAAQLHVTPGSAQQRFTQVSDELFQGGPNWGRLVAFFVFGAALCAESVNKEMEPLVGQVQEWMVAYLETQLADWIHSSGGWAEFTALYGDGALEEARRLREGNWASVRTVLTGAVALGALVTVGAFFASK
# Bcl-B Bim block – inhibitors of Bim-Bcl-B interaction, human | Q9HD36 | inhibition, % at 10 µM | 190,000 tested, 0.073% active | bead-based flow cytometry, Bim peptide-Bcl-B binding;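 also: 0% = tracer peptide without compound and 100% = reference inhibitor peptide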
# Target sequence (Q9HD36 whole entry, looked up): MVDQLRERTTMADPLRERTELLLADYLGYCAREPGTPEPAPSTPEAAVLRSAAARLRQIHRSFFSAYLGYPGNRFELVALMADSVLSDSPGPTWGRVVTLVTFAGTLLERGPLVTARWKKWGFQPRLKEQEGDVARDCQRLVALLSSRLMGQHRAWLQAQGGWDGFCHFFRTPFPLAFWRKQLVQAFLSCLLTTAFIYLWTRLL
# Bim-Bcl-2 – inhibitors of Bim-Bcl-2 interaction, human. P10415. Bead-based flow cytometry, Bim peptide-Bcl-2 binding. inhibition, % at 10 µM. 190,000 tested, 0.06% active; in the data active = inhibition above about 40%;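 also: 0% = no compound wells with probe peptide and 100% = reference peptide inhibitor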
# Bcl-XL Bim block – inhibitors of Bim-Bcl-XL interaction, human; 190,000 tested, 0.04% active; inhibition, % at 10 µM; Q07817; Bim peptide-Bcl-XL binding, bead flow cytometry, fluorescence
# Target sequence (Q07817 whole entry, looked up): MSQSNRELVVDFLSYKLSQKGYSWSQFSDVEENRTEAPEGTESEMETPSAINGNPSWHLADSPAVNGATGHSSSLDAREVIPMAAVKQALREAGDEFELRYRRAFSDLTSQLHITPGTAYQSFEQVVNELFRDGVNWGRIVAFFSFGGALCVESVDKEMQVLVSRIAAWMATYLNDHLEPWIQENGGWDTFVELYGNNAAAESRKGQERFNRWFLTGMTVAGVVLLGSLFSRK
# Phagocyt inh – inhibitors of macrophage phagocytosis. 110,000 tested, 0.07% active. J774A.1 macrophage IgG-bead phagocytosis, imaging. inhibition, % at 5 µM;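 active = inhibition above the mean of the plate negative controls plus 5 SD, cut at about 13% in these data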;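 also: phagocytic index as fraction of beads internalized from green versus red external bead signal; plate controls were DMSO negative control for no effect and cytochalasin-D positive control for full effect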
# Active calls of the source: *; . = not tested or not shown; [ ] = dose if it differs, or a comment. An excerpt weighted towards active compounds, which were near 0.23% of everything screened. Rule as the data show it, unless noted: active = inhibition above about 40%.
SMILES,Bfl-1 Bim block,Bcl-W Bim block,Bcl-B Bim block,Bim-Bcl-2,Bcl-XL Bim block,Phagocyt inh
Cc1cccc(NC(=S)N2CCn3cccc3C2c2cccnc2)c1 (stereo unspecified),0.0,-1.0,41.0*,5.0,-3.0,-10.9
C#CCn1cc(C=C2C(=O)c3ccccc3C2=O)c2ccccc21,39.0,39.0,71.0*,58.0*,24.0,-9.1
Cc1ccc(NC(=O)NCc2ccccn2)cc1,-3.0,0.0,-1.0,0.0,0.0,.
COc1ccc(NC(=O)/C(Cl)=C(/Cl)S(=O)Cc2ccc(Cl)cc2)cn1 (stereo unspecified),40.0*,3.0,-11.0,7.0,0.0,.
O=C1/C(=C/c2cccnc2)SC(=S)N1CC1CCCO1 (stereo unspecified),-13.0,-3.0,-5.0,-7.0,-6.0,.
NC(=O)CSc1nnc(Cn2cnc3ccccc32)o1,65.0*,36.0,-2.0,10.0,16.0,.
Cc1nc2ncccn2c1-c1csc(Nc2ccccc2)n1,-1.0,24.0,20.0,5.0,44.0*,-0.6
O=c1[nH][nH]c2cc(=O)n(-c3ccc(Cl)cc3)nc12,0.0,0.0,2.0,0.0,2.0,.
COc1ccc2c(c1)C=C([C@@H]1C[C@H]3CN(c4ccccc4)C(=O)[C@]34CCCN14)CO2,4.0,-7.0,-7.0,-2.0,-9.0,.
CCOC(=O)C(C(=O)OCC)c1cc(Br)c2noc3c2c1C(=O)c1ccccc1-3,43.0*,43.0*,10.0,39.0,29.0,0.8
COc1cccc2c1C(=O)c1c(O)c3c(c(O)c1C2=O)C[C@@](O)(C(=O)CO)C[C@@H]3O[C@H]1C[C@H](N)[C@H](O)[C@H](C)O1,60.0*,59.0*,86.0*,54.0*,57.0*,.
COc1c(F)c(F)c(C(=O)Nc2ccccc2N2CCN(C(=O)C(C)C)CC2)c(F)c1F,.,12.0,.,83.0*,18.0,-0.2
O=C(Cn1nnc2c(cnn2-c2ccc(F)cc2)c1=O)Nc1ccccc1C(F)(F)F,-7.0,-3.0,-4.0,0.0,-1.0,.
CCOc1ccccc1NC(=O)CN1C(=O)C(=O)N(Cc2ccco2)C1=O,-4.0,1.0,-1.0,0.0,-1.0,.
O=C(c1ccccc1)c1ccc2nc(-c3ccco3)c(-c3ccco3)nc2c1,47.0*,26.0,-9.0,26.0,12.0,.
C=CCn1c(C)c(C(C)=O)c(N2CCOCC2)nc1=S,48.0*,29.0,29.0,29.0,38.0,-2.3
Nc1nc(CCOc2ccc(F)cc2)cs1,-4.0,-5.0,-6.0,-3.0,-2.0,.
S=C(Nc1ccc2c(c1)OCO2)N1CCN(Cc2ccco2)CC1,-2.0,-4.0,-3.0,1.0,-1.0,.
COc1ccc(NC(=O)C(Cl)=C(Cl)Cl)cn1,4.0,1.0,4.0,1.0,0.0,.
CCN(CC)CCN(C(=O)c1ccc(N2C(=O)CCC2=O)cc1)c1nc2cc3c(cc2s1)OCCO3,32.0,4.0,36.0,43.0*,1.0,.
CN(C)CCCNCCNC(=O)/C=N\O,1.0,7.0,3.0,1.0,6.0,-5.3
CN(C)CCCCNCCCNC(=O)/C=N\O,-18.0,-3.0,-9.0,-10.0,-7.0,53.5*[artifact]
O=S(=O)(NCCO)c1cccc2cccnc12,-4.0,-6.0,-7.0,-5.0,-8.0,49.5*[artifact]
CCn1c(C)c(C(C)=O)c(N2CCCCC2)nc1=S,-4.0,-1.0,2.0,-9.0,-4.0,-1.3
O=C(NC1CCCC1)c1ccc2nc(-c3ccco3)c(-c3ccco3)nc2c1,3.0,6.0,2.0,4.0,2.0,-1.1
SMILES,Bfl-1 Bim block,Bcl-W Bim block,Bcl-B Bim block,Bim-Bcl-2,Bcl-XL Bim block,Phagocyt inh
COc1ccc(C2=Nn3c(nnc3-c3ccco3)SC2)cc1OC,8.0,29.0,26.0,14.0,44.0*,.
Cc1cc(N)ccc1-n1c(C)ccc1C,-3.0,-2.0,-1.0,-3.0,0.0,0.6
Cc1cc(NC(=O)Cn2nc([N+](=O)[O-])c(Br)c2C)no1,-7.0,-3.0,-5.0,-3.0,-3.0,.
COCCSc1nnc(NC(=O)C2CC(=O)N(c3ccccc3)C2)s1 (stereo unspecified),-7.0,-2.0,-8.0,-4.0,-2.0,.
Cc1ccccc1CC1(CO)CCCN(C(=O)c2ccc3ncccc3c2)C1 (stereo unspecified),-5.0,-4.0,0.0,1.0,-4.0,.
Cc1ccc(C)c(NC(=O)C(=O)NCc2ccccn2)c1,49.0*,33.0,27.0,34.0,46.0*,-6.2
O=C1NC2(CCCCCC2)C(=O)N1Cc1ccc([N+](=O)[O-])cc1,-16.0,-1.0,-8.0,-10.0,-8.0,-8.6
Cc1cnnn1-c1ccc(C(=O)CCl)cc1,60.0*,60.0*,34.0,36.0,33.0,.
COc1ccc(C2=NOC(CN3C(=O)c4ccccc4S3(=O)=O)C2)cc1 (stereo unspecified),3.0,0.0,6.0,7.0,0.0,37.5*
COc1ccc(C2=Nn3c(nnc3-c3ccccc3OC)SC2)cc1OC,-12.0,-4.0,-5.0,-6.0,-2.0,.
O=C(O)/C=C/C(=O)NNC(=O)c1ccc(Br)cc1,35.0,27.0,24.0,19.0,41.0*,-13.9
Cc1cc(N)ccc1N1CCCC1,73.0*,75.0*,87.0*,66.0*,64.0*,.
CCN(CC)c1ccc(C(=O)OCc2c(C)noc2C)cc1,-5.0,-1.0,-2.0,-2.0,0.0,.
O=C(NCCc1ccccc1)c1ccc2nc(-c3ccco3)c(-c3ccco3)nc2c1,45.0*,19.0,7.0,16.0,10.0,-0.3
c1coc(-c2nc3ccccc3nc2-c2ccco2)c1,9.0,6.0,3.0,5.0,9.0,-0.2
Nc1c(C(=O)NC2CC2)sc2nc3c(c(-c4ccco4)c12)CC/C3=C/c1ccco1,56.0*,34.0,34.0,43.0*,29.0,4.4
O=C(CSc1nnc(-c2cccnc2)o1)Oc1ccccc1,-7.0,1.0,-5.0,-6.0,-2.0,26.4*[artifact]
COc1ccc(Nc2nc(-c3c(C)nc4ncccn34)cs2)cc1,15.0,17.0,12.0,8.0,36.0,.
CCCNS(=O)(=O)c1cccc2cccnc12,-8.0,0.0,-7.0,-5.0,-3.0,-0.4
O=C(Nc1nnc(SCc2ccccn2)s1)C1CC(=O)N(c2ccccc2)C1 (stereo unspecified),34.0,31.0,35.0,28.0,40.0*,-10.2
CC1CN(C(=O)COC(=O)c2nn(-c3ccccc3)c(=O)c3ccccc23)CC(C)O1 (stereo unspecified),-6.0,-2.0,-6.0,-1.0,-1.0,.
O=C1Nc2ccc([N+](=O)[O-])cc2C1(O)N1CCCCCC1 (stereo unspecified),-1.0,0.0,0.0,-2.0,1.0,.
CCc1ccccc1NC(=O)CSc1nnc(Cn2cnc3ccccc32)o1,0.0,-3.0,-7.0,-2.0,-4.0,.
CC1CCN(C2(O)C(=O)Nc3ccc(Br)cc32)CC1 (stereo unspecified),6.0,17.0,57.0*,47.0*,63.0*,.
CN1CCC(=NOc2ccc([N+](=O)[O-])cc2)CC1,-5.0,0.0,-2.0,0.0,-2.0,.
O=C1/C(=C\c2ccc(-c3ccccc3Cl)o2)SC(=S)N1CC1CCCO1 (stereo unspecified),17.0,18.0,-3.0,45.0*,28.0,-0.3
O=C(NCCO)c1ccc2nc(-c3ccco3)c(-c3ccco3)nc2c1,54.0*,28.0,5.0,18.0,12.0,-0.2

# Screens (PubChem BioAssay)
